Rows were chosen to be rich in hits. Some 2.4% of all compounds tested hit in one or more screens of this group.
D2 ag-1: D2 dopamine receptor (human) agonism. P14416. HEK293 T-REx D2 cells, calcium flux agonist mode. activation, % at 2 µM. 0.53% of 340,000 active;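 active = activation over 3 SD above normal in the single-dose calcium agonist read, cut at about 30% in these data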
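Tetracycline-induced HEK293 Trex cells with D2 receptor force-coupled to calcium signaling, plated overnight at 30 C and loaded with no-wash calcium dye. Calcium flux read kinetically for 180 s after compound addition; responses flag agonists.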
D2 ag-2: activates the human D2 dopamine receptor | P14416 | DiscoveRx PathHunter D2 beta-arrestin, luminescence, 90 min; 100% = 57 uM dopamine signal | activation, % (concentration not given with the values) | 0.084% of 360,000 active | AID 624465; in the data active = activation above about 40%; inconclusive = between about 15% and that limit
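DiscoveRx PathHunter D2 beta-arrestin cells (2,100/well) attached overnight, then compound-stimulated 90 min at 37 C in HBSS/10 mM HEPES/0.1% Tween-20 buffer; beta-galactosidase complementation read by luminescence after 1 h at ambient temperature. Dopamine 57 uM final (EC100) as control.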
D2 PAM-1: positive allosteric modulators of human D2 dopamine receptor | DiscoveRx D2 beta-arrestin cells, luminescence, 90 min; 100% = 57 uM dopamine signal | potentiation, % (test concentration not listed) | 0.23% of 360,000 active | AID 624464; in the data active = potentiation above about 50%; inconclusive = mostly about 30% to 49%
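PathHunter D2 cells, attached overnight at 37 deg C, received compound in DMSO plus dopamine at EC20 (50 nM final) for 90 min at 37 deg C. Beta-arrestin recruitment was read as luminescence after 1 h with detection reagent at ambient temperature.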
D2 PAM-2: D2 dopamine receptor (human) potentiation; P14416; HEK293 T-REx D2, calcium flux, EC20 dopamine potentiation; potentiation, % at 10 µM; 0.34% of 340,000 active;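 active = potentiation over 3 SD above the plate norm, cut at about 30% in these data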
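Primary screen. Calcium kinetics in induced HEK293 T-REx D2 cells: compound pre-addition 180 s, EC20 dopamine, 180 s more.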
D2 antagonist: antagonizes the human D2 dopamine receptor; HEK293 TREx D2 cells, calcium flux, dopamine EC80; P14416; inhibition, % at 10 µM; 2% of 340,000 active; in the data active = inhibition above about 30%; inactive = below that, where a call was filed
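Dopamine at EC80 is the agonist stimulus; test compounds precede it by 180 s. Calcium flux read kinetically in a force-coupled, inducible HEK293 T-REx D2 cell line.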
D3 ag: confirmation of human D3 dopamine receptor agonists, beta-arrestin; shares compounds with D2 ag-1; DiscoveRx D3 beta-arrestin cells, luminescence, 90 min; Potency, µM (top dose mostly 76.9 µM), hits mostly activators; 4% of 2,300 active; AID 720506; note: nearly all actives have a fitted effect of over 70% in size
Target sequence (P35462 whole entry, looked up): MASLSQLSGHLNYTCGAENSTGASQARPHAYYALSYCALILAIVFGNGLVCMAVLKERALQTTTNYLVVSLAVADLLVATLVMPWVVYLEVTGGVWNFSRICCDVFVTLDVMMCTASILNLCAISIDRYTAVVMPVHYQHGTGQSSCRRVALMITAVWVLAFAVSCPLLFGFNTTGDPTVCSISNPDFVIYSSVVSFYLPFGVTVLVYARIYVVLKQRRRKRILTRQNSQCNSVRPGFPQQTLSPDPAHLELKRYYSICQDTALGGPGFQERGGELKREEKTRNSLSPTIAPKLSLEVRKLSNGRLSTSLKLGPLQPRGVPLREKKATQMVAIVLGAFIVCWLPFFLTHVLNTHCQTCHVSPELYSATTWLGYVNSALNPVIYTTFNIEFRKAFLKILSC
D2 ag-3: counter-screen for D3 agonists: human D2 dopamine receptor agonism | 5.9% of 2,300 active | Potency, µM (titrated, usually from 76.9 µM), usual class: activators | AID 720507 | DiscoveRx PathHunter D2 beta-arrestin, luminescence, 90 min; response scale: percent relative to full dopamine signal | shares compounds with D2 ag-1; note: nearly all actives have a fitted effect of over 70% in size
Numbers stand for hits; i = inactive; ? = inconclusive; nt = no result shown. Unless noted, calls come from the whole dose curve; as a rule, active = well fitted activation curve with a large enough effect; inconclusive = small, poorly fitted or top-dose-only effect; inactive = flat fitted curve, though single readings scatter.

SMILES	D2 ag-1	D2 ag-2	D2 PAM-1	D2 PAM-2	D2 antagonist	D3 ag	D2 ag-3
CCn1c(SCc2ccc([N+](=O)[O-])cc2)nnc1C(C)NC(=O)c1ccc(C)cc1 (stereo not given)	i	i	i	i	i	nt	nt
Cc1cc(N2CCOCC2)nc(N)n1	41	i	i	i	i	i	i
CCn1cc(S(=O)(=O)c2ccccc2)c(=O)c2cc(F)c(N3CCCC3)cc21	i	nt	nt	i	nt	nt	nt
COc1ccccc1-c1noc(-c2ccc(N3CCN(c4ccccc4)CC3)c([N+](=O)[O-])c2)n1	nt	nt	nt	i	nt	nt	nt
CCOc1ccc(NC(=O)CSc2nc3nc(C)c(Cc4ccccc4)c(C)n3n2)cc1	i	nt	nt	i	nt	nt	nt
CCOc1ccc(C=NCC(O)c2ccccc2)cc1 (stereo not given)	i	i	i	i	i	i	i
CN(C)S(=O)(=O)c1cccc(NC(=S)NNC(=O)c2cc3ccccc3cc2O)c1	72.0	i	i	i	56.2	i	i
Cc1cc(Nc2cccc(C(F)(F)F)c2)nc2ccc(NC(=O)c3cncc(Br)c3)cc12	i	nt	nt	i	nt	nt	nt
COc1cccc(C#Cc2c(C=O)n(C)c3ccccc23)c1	i	i	i	i	i	nt	nt
O=C1C=C(c2ccccc2)CC(c2cccs2)C1n1cnc([N+](=O)[O-])c1 (stereo not given)	i	i	i	i	i	nt	nt
COc1ccc(CN(C)c2ccc(-c3nc(-c4ccc(OC)c(OC)c4)no3)cc2[N+](=O)[O-])cc1	i	nt	nt	i	nt	nt	nt
O=C(c1oc(=O)c2ccccc2c1-c1ccccc1)N1CCC(O)CC1	i	i	i	i	i	i	i
c1ccc(CCCN2CCN(c3ccccn3)CC2)cc1	76	i	i	i	75	?	?
CCN1CCN(c2ccc(S(=O)(=O)N3CCOCC3)cc2NC(=O)C(C)Oc2ccc(F)cc2)CC1 (stereo not given)	i	i	i	i	i	i	i
COc1ccc(C2C3=C(CC(C)(C)CC3=O)Nc3c2c(=O)n(C)c(=O)n3C)cc1OC (stereo not given)	i	i	i	i	i	nt	nt
Cc1ccc2c(CC(=O)Nc3nnc(C(C)C)s3)coc2c1C	i	nt	nt	i	nt	nt	nt
CCOc1ccc(CNC(=O)C2Cc3ccccc3N2C(=O)CC)cc1OC (stereo not given)	nt	nt	nt	i	nt	nt	nt
COC(=O)Cc1ccc(NC(=S)N2CCN(c3ccc(OC)cc3)CC2)cc1	i	i	i	i	i	nt	nt
O=c1cc(CN2CCN(c3ccc(O)cc3)CC2)nc2scc(-c3ccccc3)n12	i	i	i	i	i	35µM	i
Clc1cccc(OCCN2CCN(CCOc3cccc(Cl)c3)CC2)c1	74	?	i	i	93	?	i
CC(=O)Nc1ccc(NC(=O)C2CCN(S(=O)(=O)c3cccc4nonc34)CC2)cc1	i	i	i	i	i	nt	nt
O=C(OCCc1cc2ccccc2c(=O)o1)c1cccc(Br)c1	i	i	i	i	i	i	i
CC1(c2ccccc2)NC(=O)N(CC(=O)Nc2ccc(S(=O)(=O)Nc3ncccn3)cc2)C1=O (stereo not given)	53.2	i	i	i	50.0	i	i
COc1ccccc1N1CCN(CCCCOc2cccc3ccccc23)CC1	34.5	i	i	i	73.1	i	i
CC(=O)Nc1cccc(NC(=O)C2CC(=O)N(C3CCCCC3)C2)c1 (stereo not given)	i	i	i	i	i	nt	nt
SMILES	D2 ag-1	D2 ag-2	D2 PAM-1	D2 PAM-2	D2 antagonist	D3 ag	D2 ag-3
Nc1cc(=O)[nH]c(SCC(=O)Nc2ccc(Cl)c(Cl)c2)n1	i	i	i	i	i	nt	nt
O=C(c1cccc(C(=O)N(c2ccccn2)C2CCCCC2)c1)N(c1ccccn1)C1CCCCC1	70	?	i	i	62	i	?
CC1CN(C(=O)CNC(=O)Cc2cccc3ccccc23)CC(C)O1 (stereo not given)	i	i	i	i	i	i	i
COc1ccc([C@H]2CC(=O)C=C(c3cccc4c3Oc3ccccc3S4)C2)cc1OC	i	i	i	i	i	i	i
Cc1ccc(-c2nnc(Nc3ccc(O)cc3)c3ccccc23)cc1S(=O)(=O)NC(C)(C)CO	i	nt	nt	i	nt	nt	nt
Clc1ccc(CN2CCN(c3ncccn3)CC2)c(Cl)c1	76	79	59	i	90	?	28µM
COc1ccc(NC(=O)COC(=O)CNC(=O)c2cccs2)cc1Cl	i	i	i	i	i	i	i
COc1ccc(CC(=O)Nc2ccc(S(=O)(=O)NC(C)C)cc2)cc1	nt	i	i	nt	nt	i	i
CCOC(=O)C1CCCN(C(=O)c2cc(-c3ccncc3)nc3ccccc23)C1 (stereo not given)	i	i	i	i	i	nt	nt
CCN1CCN(CCC(=O)Nc2ccccc2OC)CC1	i	i	i	i	i	nt	nt
CCOC(=O)C1CCCN(C2CCN(Cc3nc(-c4ccccc4)no3)CC2)C1 (stereo not given)	52	i	i	i	i	i	i
CON/C=C(\C=Nc1ccc(Cl)cc1Cl)c1ncc(C(F)(F)F)cc1Cl	i	i	i	i	i	nt	nt
CC(C)c1nnc(NC(=O)c2cc3cc(Br)ccc3oc2=O)s1	i	i	i	i	i	i	i
C/C(=N\NC(=O)c1ccc(Cn2cc(Br)cn2)o1)c1cccc(NC(=O)C(C)(C)C)c1	i	i	i	i	i	nt	nt
CCOc1ccccc1CNC(=O)C1CCN(S(=O)(=O)c2c(C)noc2/C=C/c2ccc(C)cc2)CC1	i	nt	nt	i	nt	nt	nt
CN(C)S(=O)(=O)c1ccc(Cl)c(NC(=O)CN2CCN(c3ccccn3)CC2)c1	69.1	?	i	i	i	?	31.6µM
Oc1ccc[n+](CCCCC[n+]2cccc(O)c2)c1	i	i	i	i	i	nt	nt
COc1ccc(CNC(=O)CSc2nc(SC)ns2)cc1	i	i	i	i	i	i	i
CC(=O)Nc1ccc(OCC(O)CN2CCN(c3cccc(Cl)c3)CC2)cc1 (stereo not given)	75.8	?	i	i	83.0	?	?
Cc1ccccc1C(=O)Nc1nnc(SC(C)C)s1	i	i	i	i	i	i	i
Cc1ccccc1C(=O)O/N=C(\c1ccccc1)c1ccccn1	77	?	i	i	72	?	?
O=c1c2cccnc2[nH]c(=S)n1CCCN1CCN(c2ccc(F)cc2)CC1	53.7	i	i	i	100.8	i	i
CC(=O)c1ccc(NC(=O)c2nc(-c3ccccc3)n(-c3ccc(C)cc3)n2)cc1	i	nt	nt	i	nt	nt	nt
CCOc1ccccc1N1CCN(CC(O)COc2ccc3c(C)cc(=O)oc3c2)CC1 (stereo not given)	55	i	i	i	65	i	i
O=C(CCCc1ccccc1)c1ccccc1	i	i	i	i	i	nt	nt
O=C(O)c1ccccc1SC1CC(=O)N(c2cccc3ccccc23)C1=O (stereo not given)	41	i	i	i	i	i	i

Screening results as filed in PubChem.
